# Compound activity: PubChem BioAssay, several laboratories
# HCT116 PTEN-null – growth suppression of PTEN-null HCT116, primary screen, cell-based, CellTiter-Glo | HCT116 PTEN-null viability, 60 h; hits give low values | viability, % at 10 µM | actives 1.2% (n = 140,000) | AID 827, 2007;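 active means viability at or below a set limit, 4 SD under the median of all tested compounds, cut at about 3.7% in these data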;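 further: PTEN knockout HCT116 line with beta catenin targeted HCT116 as companion control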
# p97 ATPase inh – inhibitors of human p97 ATPase, primary screen, biochemical | Transitional endoplasmic reticulum ATPase (Homo sapiens), P55072 | actives 0.42% (n = 220,000) | inhibition, % at 8 µM | recombinant p97 ATPase, Kinase-Glo ATP luminescence, 3 h; in the data active means inhibition above about 15%;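 further: 0% = DMSO vehicle and 100% = wells lacking enzyme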
# Target sequence (P55072 whole entry, looked up): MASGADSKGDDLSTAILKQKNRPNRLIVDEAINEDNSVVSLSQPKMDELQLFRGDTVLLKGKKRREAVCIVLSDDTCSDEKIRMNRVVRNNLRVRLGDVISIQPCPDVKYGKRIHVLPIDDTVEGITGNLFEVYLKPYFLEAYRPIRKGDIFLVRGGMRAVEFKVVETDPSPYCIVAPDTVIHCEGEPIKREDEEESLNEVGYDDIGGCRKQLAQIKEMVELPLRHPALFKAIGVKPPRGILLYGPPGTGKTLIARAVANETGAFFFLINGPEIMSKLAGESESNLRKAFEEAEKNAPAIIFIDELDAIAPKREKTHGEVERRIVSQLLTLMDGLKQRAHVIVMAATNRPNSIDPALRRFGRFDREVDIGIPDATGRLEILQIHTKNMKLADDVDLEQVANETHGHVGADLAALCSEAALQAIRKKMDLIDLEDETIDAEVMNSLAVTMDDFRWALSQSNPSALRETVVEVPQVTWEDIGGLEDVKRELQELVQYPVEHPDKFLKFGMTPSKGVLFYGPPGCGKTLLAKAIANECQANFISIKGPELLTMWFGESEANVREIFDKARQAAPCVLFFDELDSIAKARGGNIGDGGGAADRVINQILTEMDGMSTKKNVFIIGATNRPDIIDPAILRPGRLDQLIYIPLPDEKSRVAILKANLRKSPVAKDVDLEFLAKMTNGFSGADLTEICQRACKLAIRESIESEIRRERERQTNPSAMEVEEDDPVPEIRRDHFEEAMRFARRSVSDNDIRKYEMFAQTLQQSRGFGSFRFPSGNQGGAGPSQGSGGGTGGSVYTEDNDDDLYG
# INS promoter inh – inhibitors of insulin promoter-driven GFP, primary screen, imaging, TRM-6 cells (human fetal islet line), eGFP reporter, cell count; reporter expression induced with tamoxifen; inhibition, % at 2 µM; actives 0.9% (n = 130,000); AID 1273, 2008;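 active means inhibition above the mean plus 3 SD, with well images judged a real hit on visual review, cut at about 60% in these data, passing the limit was not always enough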
# bCat KO growth – primary screen for growth suppressors in beta-catenin knockout HCT116 cells (colon tumor, human); actives 1.5% (n = 140,000); AID 818, 2007; HCT116 beta-catenin knockout viability, CellTiter-Glo, 60 h; hits give low values; viability, % at 10 µM;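 active means viability at or under a set limit, the compound median less 4 SD, cut at about 6% in these data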;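 further: 0% = Hyamine 1622 control at 20 µM and 100% = untreated cell control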
# ROMK mod – ROMK potassium channel modulators, primary screen, cell-based, thallium flux, MLSMR library | ATP-sensitive inward rectifier potassium channel 1 (Homo sapiens), P48048 | Tet-inducible ROMK, thallium flux fluorescence; actives lie on both sides | B-score at 10 µM | actives 2% (n = 130,000) | AID 1918, 2009;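 active means signal ratio slope over the read window, or its plate-corrected B-score, at least 3 SD from the plate mean, either direction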;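 further: B-score of the F/F0 ratio slope over 7 to 12 s after thallium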
# L major viab – Leishmania major promastigote growth inhibition, primary screen; Leishmania major promastigotes, resazurin fluorescence viability; inhibition, % at 10 µM; actives 9% (n = 200,000); in the data active means inhibition above about 50%;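 further: promastigotes grown with compound for 44 hours at 28 °C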
# The depositor's hits bear a star; . = not tested or not shown. In the library only some 10% were active in any assay of this set; here they are far more common.
SMILES,HCT116 PTEN-null,p97 ATPase inh,INS promoter inh,bCat KO growth,ROMK mod,L major viab
CC(C)(C)CC(C)(C)c1ccc(O)c(CN2CCN(CCC#N)CC2)c1,67,-2,-7,62,0.72,97*
COc1ccccc1-c1c(C(F)(F)F)oc2cc(OC(=O)c3ccc([N+](=O)[O-])cc3)ccc2c1=O,76,-3,30,89,.,-3
CCCCC(NS(=O)(=O)c1ccc(OC)cc1)C(=O)O (centres undefined),101,7,-12,103,.,-5
COc1ccccc1Cn1c(-c2ccccc2OC)nc2ccccc21,69,0,-7,64,-0.08,98*
Cc1cccc(NC(=O)CSc2nc3ccc(NC(=O)CSc4nnnn4-c4ccccc4)cc3s2)c1C,4,3,19,2.3*,.,-1
Cc1ccsc1/C=C1\Oc2cc(OCC(=O)c3ccccc3)ccc2C1=O,89,-1,.,86,.,-4
CC(C)(C)Sc1ccc([N+](=O)[O-])cc1C(=O)Nc1ccncc1,.,-9,.,.,.,.
COc1ccccc1Nc1nc2ccccc2[nH]1,67,-1,-22,74,.,17
S=C(Nc1ccccc1Cl)NC1CC2CCCC(C1)N2C1CC1 (centres undefined),.,2,.,.,-1.8,43
CCOc1ccc(CCNC(=O)CCn2cccc2)cc1OCC,77,-1,-36,72,0.34,0
CCCc1[nH]nc2c1C(c1ccc(OC)c(CSC3=NCCS3)c1)C(C#N)=C(N)O2 (centres undefined),100,1,-19,104,-3.1*,29
COc1ccccc1/C=C/C(=O)NNC(=O)c1cccs1,.,2,.,.,0.11,2
NS(=O)(=O)c1ccc(CNC(=S)Nc2ccc(Cl)c(Cl)c2)cc1,.,1,.,.,-1.1,17
COc1ccc(CN2CC(=O)N(c3ccc(C)c(C)c3)C2=S)cc1OC,.,5,-92,.,0.91,52*
Cc1cc(OCCCCNC(C)C)cc(C(C)C)c1,96,2,7,87,-0.5,97*
O=C(Nc1cnn(Cc2ccc(Cl)c(Cl)c2)c1)c1nc2ncccn2n1,87,-7,13,102,0.34,8
CCOc1cc(CNC(C)C)c(Cl)cc1OCC(=O)NCCc1ccccc1,73,-5,30,85,-0.069,99*
CC1CN(C(=O)C2(C)CC2(Br)Br)CC(C)O1 (centres undefined),88,3,22,93,.,-5
CCOc1ccc2nc(SCC)[nH]c2c1,91,-4,86*,99,.,8
COc1cc(/C=C2/NC(=O)NC2=O)cc(Br)c1OCc1ccccc1,.,5,19,.,0.94,-1
CC(C)=C(NC(=O)c1ccccc1Br)C(=O)NCCc1nc2ccccc2[nH]1,.,3,.,.,0.18,.
FC(F)(F)c1cnc(COc2ccc(Cl)cc2Cl)c(Cl)c1,.,4,.,.,0.69,.
CC(C)CCC1=NN(C(=O)c2ccco2)C(O)(C(F)(F)F)C1 (centres undefined),.,-7,.,.,-0.89,-3
Cc1cc(SCC(=O)N/N=C/c2ccc(O)c(O)c2)c(C)cc1Br,90,11,0,81,-0.35,72*
COc1ccc(-c2nc3c(c(SCC(=O)N4CCOCC4)n2)COC(C)(C)C3)cc1,87,9,61*,86,.,4
SMILES,HCT116 PTEN-null,p97 ATPase inh,INS promoter inh,bCat KO growth,ROMK mod,L major viab
Cc1cc(C(=O)NNC(=S)NC(=O)/C=C/c2ccccc2Cl)n[nH]1,70,3,-21,76,0.16,78*
CSc1ncc(Cl)c(C(=O)C(C#N)c2nc3c(C)cc(C)cc3c(=O)[nH]2)n1 (centres undefined),98,-1,-11,95,-0.14,-8
Cc1ccccc1C1NC(=S)NC2=C1C(=O)CCC2 (centres undefined),.,2,-58,.,0.6,-5
CCOc1cc(CNC2CCCC2)cc(Cl)c1OCc1ccccc1,1.8*,-4,-17,1.6*,.,97*
Cc1ccc(-n2c(C)cc(C=C3C(=O)CC(C)(C)CC3=O)c2C)cc1,91,5,-6,84,0.17,98*
CC1CCN(CCOCCOc2ccccc2-c2ccccc2)CC1,63,-3,-20,62,-0.67,83*
Cc1cc(C)cc(NC2=NCC(=O)N2Cc2ccccc2)c1,86,-6,-16,92,-1.6,20
CCOC(=O)c1c(NC(=O)CN2CCCCC2)sc(CN(C)C)c1-c1ccccc1,.,0,-4,.,0.29,52*
Cc1cc(=O)oc2cc(Oc3ccc([N+](=O)[O-])cc3[N+](=O)[O-])ccc12,20,-4,-3,22,-0.33,86*
CCOC(=O)c1nc(Nc2cc(C)cc(C)c2)c2ccccc2n1,.,-3,53,.,-0.83,52*
N#CCCN(C(=O)COC(=O)c1cccc(S(=O)(=O)Nc2ccc([N+](=O)[O-])cc2)c1)c1ccccc1,97,1,69*,98,-0.67,-13
Cc1nc(NCCc2ccccc2)c2oc3ccccc3c2n1,61,4,69*,59,-2.9,90*
COC(=O)C1=C(C)NC2=C(C(=O)CCC2)C1c1ccc(-c2ccsc2C(=O)OC)o1 (centres undefined),.,-7,.,.,.,.
O=C(Nc1ccc(Oc2c(F)c(F)c(F)c(F)c2F)cc1)OC1CCN2Cc3ccccc3N=C12 (centres undefined),.,9,.,.,.,.
COc1ccc([N+](=O)[O-])cc1N(CC(=O)NCC1CCCO1)S(C)(=O)=O (centres undefined),100,-1,-11,94,-0.012,58*
COc1ccc2nc(SCC(=O)Nc3ccc(S(=O)(=O)Nc4nccc(C)n4)cc3)[nH]c2c1,85,2,11,95,0.39,-2
COc1ccc(-c2noc(-c3ccc(Br)o3)n2)cc1OC,107,-4,-122,103,.,-6
COc1ccccc1NS(=O)(=O)c1cccc(C(=O)N/N=C(\C)c2ccc3c(c2)OCCO3)c1,88,1,-18,92,.,99*
O=C(c1cc2ccccc2oc1=O)N(Cc1ccccc1)Cc1ccc2c(c1)OCO2,88,1,68,85,.,61*
NC(=S)Nc1cccc(O)c1,.,7,.,.,.,.
Nc1nccc(-c2cc(-c3ccc(Cl)cc3Cl)no2)n1,.,-11,.,.,-0.82,.
FC(F)(F)c1cccc(NC(=S)NCC(c2cccnc2)N2CCOCC2)c1 (centres undefined),93,-5,.,91,.,61*
Cc1ccc(C)c(S(=O)(=O)NCc2ccc(C(=O)N3CCCCCC3)cc2)c1,90,-10,77*,95,0.57,14
COc1ccc(C(=O)N/N=C/c2sc3ccccc3c2O)cc1,3.5*,2,50,3.3*,-4.5*,77*
CC(/C=N\NC(=O)CN1CCN(S(=O)(=O)c2ccc(C)cc2)CC1)=C\c1ccccc1,60,-7,-26,61,.,13
CSCSC1=C(C#N)C(c2ccc(Cl)cc2)C(C(C)=O)=C(C)N1 (centres undefined),46,1,-12,46,.,65*
CN(C)S(=O)(=O)c1ccc(C(=O)Nc2nnc(-c3ccco3)o2)cc1,.,5,33,.,.,-3
CC(C)(C)c1nnc(NC(=O)NS(=O)(=O)c2ccccc2)s1,96,-1,-36,94,.,2
CCn1c(=O)cc(SCC(=O)N2CCN(c3ccccn3)CC2)c2ccccc21,85,-1,15,81,.,5
